Experimental data published in PubChem BioAssay (NCATS).
Inconclusive results are not listed. Calls of active or inactive are those of the source. Calls follow the shape of the dose curve; as a rule, active = well fitted curve in the direction sought with a large enough effect; inconclusive = small, poorly fitted or top-dose-only effect, or another doubt; inactive = no such curve, though single readings can be large; an effect the other way counts as inactive or inconclusive.

How the values were obtained:
HACAT = assay: qHTS assay to identify novel small-molecules to repurpose for Merkel cell carcinoma treatment (AID 1296009); details: MCC and control cell lines, CellTiter-Glo viability, 72 h; at 44.8 µM (top of the series) unless noted; also: nearly all actives have a fitted effect of over 60% in size
How it was run: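 qHTS format: cells treated with library compounds in DMSO across 8 (NPC) or 11 (MIPE) concentrations. Readout after 72 hr at 37 degree celsius was CellTiter-Glo luminescence.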

C33A = assay: Primary qHTS to identify gynecologic anti-cancer compounds using libraries of approved drugs and bioactive compounds (AID 1345084); details: Gynecologic cancer cell panel viability, ATPlite luminescence, 48 h; series mostly up to 57.5 µM; also: % is scaled to controls: 0 for no effect and ±100 for the full control effect; nearly all actives have a fitted effect of over 55% in size
How it was run: (§1)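 Cells, 1,000 per well, plated 16 h, then exposed 48 h at 37 C to compounds. Viability by ATPlite luminescence after 15 min at room temperature.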

CAOV3 = assay: as above; details: Gynecologic cancer cell panel viability, ATPlite luminescence, 48 h; series mostly up to 57.5 µM
How it was run: as §1

CASKI = assay: as above; details: Gynecologic cancer cell panel viability, ATPlite luminescence, 48 h; series mostly up to 57.5 µM
How it was run: as §1

Es-2 = assay: as above; details: Gynecologic cancer cell panel viability, ATPlite luminescence, 48 h; series mostly up to 57.5 µM
How it was run: as §1

HeLa = assay: as above; details: Gynecologic cancer cell panel viability, ATPlite luminescence, 48 h; series mostly up to 57.5 µM
How it was run: as §1

Hek293T = assay: as above; details: Gynecologic cancer cell panel viability, ATPlite luminescence, 48 h, control line for the selectivity index; series mostly up to 57.5 µM
How it was run: as §1

JEG-3 = assay: as above; details: Gynecologic cancer cell panel viability, ATPlite luminescence, 48 h; series mostly up to 57.5 µM
How it was run: as §1

Cc1cc(Cn2cnc3c2CC(C(=O)O)N(C(=O)C(c2ccccc2)c2ccccc2)C3)ccc1N(C)C (stereo not drawn)
inactive: outcome (HACAT) | Potency (C33A) | Potency (CAOV3) | outcome (CASKI) | Potency (Es-2) | Potency (HeLa) | Potency (Hek293T) | Potency (JEG-3)

COc1cc2c(cc1O)C(c1ccc(O)cc1)C(C)C(C)C2 (stereo not drawn)
inactive: outcome (HACAT) | Potency (C33A) | Potency (CAOV3) | outcome (CASKI) | Potency (Es-2) | Potency (HeLa) | Potency (Hek293T) | Potency (JEG-3)

CC1CCC2C(C)(C)[C@H](O)CC[C@]2(C)C12Cc1c(O)cc3c(c1O2)CN(C(CCC(=O)O)C(=O)O)C3=O (stereo partly drawn)
inactive: outcome (HACAT) inactive [at 17.4 µM] | Potency (C33A) | Potency (CAOV3) | outcome (CASKI) | Potency (Es-2) | Potency (HeLa) | Potency (Hek293T) | Potency (JEG-3)

CC(C)(O)C(O)C(=O)OCc1ccc(O[C@@H]2O[C@H](CO)[C@@H](O)[C@H](O)[C@H]2O)cc1 (stereo partly drawn)
inactive: outcome (HACAT) inactive [at 17.4 µM] | Potency (C33A) | Potency (CAOV3) | outcome (CASKI) | Potency (Es-2) | Potency (HeLa) | Potency (Hek293T) | Potency (JEG-3)

Cc1c(F)cc(C(=O)NC2CC2)cc1-c1ccc(C(=O)NCC(C)(C)C)cn1
inactive: outcome (HACAT) | Potency (C33A) | Potency (CAOV3) | outcome (CASKI) | Potency (Es-2) | Potency (HeLa) | Potency (Hek293T) | Potency (JEG-3)

CC(=O)OC1CC(=O)C2(C)C3CC4=C(OC(C)CC4=O)OC3(C)CCC2C1(C)C (stereo not drawn)
inactive: outcome (HACAT) inactive [at 17.4 µM] | Potency (C33A) | Potency (CAOV3) | outcome (CASKI) | Potency (Es-2) | Potency (HeLa) | Potency (Hek293T) | Potency (JEG-3)

CC(=O)OC[C@]12[C@H](OC(C)=O)[C@H](OC(=O)c3ccccc3)[C@@H]3[C@@H](OC(C)=O)[C@]1(OC3(C)C)[C@H](C)C[C@H](OC(=O)c1ccccc1)[C@@H]2OC(=O)c1ccccc1
inactive: outcome (HACAT) inactive [at 17.4 µM] | Potency (C33A) | Potency (CAOV3) | outcome (CASKI) | Potency (Es-2) | Potency (HeLa) | Potency (Hek293T) | Potency (JEG-3)

COC(=O)C1=CO[C@@H](O[C@@H]2O[C@H](CO)[C@@H](O)[C@H](O)[C@H]2O)[C@H]2[C@@H]1[C@H](O)C[C@]2(C)O
inactive: outcome (HACAT) inactive [at 17.4 µM] | Potency (C33A) | Potency (CAOV3) | outcome (CASKI) | Potency (Es-2) | Potency (HeLa) | Potency (Hek293T) | Potency (JEG-3)

C[C@@H]1O[C@@H](O[C@@H]2\C=C/C=C\C=C/C=C\C[C@H](C)OC(=O)/C=C\[C@H]3O[C@@H]3C[C@H](O)C[C@]3(O)C[C@@H](O)[C@@H](C(=O)O)[C@H](C2)O3)[C@H](O)[C@H](N)[C@@H]1O
inactive: outcome (HACAT) | Potency (C33A) | Potency (CAOV3) | outcome (CASKI) | Potency (Es-2) | Potency (HeLa) | Potency (Hek293T) | Potency (JEG-3)

CC(C)=CC[C@H]1O[C@]2(O)C([C@H]3CCC4[C@@]5(C)CC[C@H](O[C@@H]6O[C@H](CO)[C@H](O)[C@H](O[C@@H]7O[C@H](CO)[C@@H](O)[C@H](O)[C@H]7O)[C@H]6O[C@@H]6O[C@@H](C)[C@H](O)[C@@H](O)[C@H]6O)C(C)(C)C5CC[C@@]4(C)[C@]3(C)[C@H]2O)[C@@]1(C)O (stereo partly drawn)
inactive: outcome (HACAT) inactive [at 9.27 µM] | activity change, negative = cytotoxicity (C33A) 1.02% [at 11.6 µM] | activity change, negative = cytotoxicity (CAOV3) 7.68% [at 11.6 µM] | activity change, negative = cytotoxicity (CASKI) -0.575% [at 11.6 µM] | activity change, negative = cytotoxicity (Es-2) -1.48% [at 11.6 µM] | activity change, negative = cytotoxicity (HeLa) -4.09% [at 11.6 µM] | activity change, negative = cytotoxicity (Hek293T) 0.87% [at 11.6 µM] | activity change, negative = cytotoxicity (JEG-3) 13.4% [at 11.6 µM]

COC(=O)C1=COC(OC2OC(CO)C(O)C(O)C2O)C2C(COC(=O)/C=C/c3ccc(O)c(O)c3)C(O)C(O)C12 (stereo not drawn)
inactive: outcome (HACAT) inactive [at 17.4 µM] | Potency (C33A) | Potency (CAOV3) | outcome (CASKI) | Potency (Es-2) | Potency (HeLa) | Potency (Hek293T) | Potency (JEG-3)

COc1cc(C)c(C(=O)O[C@@H]2[C@H](O)[C@@H](CO)O[C@H]2n2ccc(=O)[nH]c2=O)c(OC)c1
inactive: outcome (HACAT) inactive [at 17.4 µM] | Potency (C33A) | Potency (CAOV3) | outcome (CASKI) | Potency (Es-2) | Potency (HeLa) | Potency (Hek293T) | Potency (JEG-3)

C[C@@H]1O[C@@H](O[C@H]2[C@@H]3C=CO[C@@H](O[C@@H]4O[C@H](CO)[C@@H](O)[C@H](O)[C@H]4O)[C@@H]3[C@@]3(CO)O[C@@H]23)[C@H](O)[C@H](OC(=O)/C=C/c2ccc(O)cc2)[C@H]1OC(=O)/C=C/c1ccc(O)cc1
inactive: outcome (HACAT) inactive [at 17.4 µM] | Potency (C33A) | Potency (CAOV3) | outcome (CASKI) | Potency (Es-2) | Potency (HeLa) | Potency (Hek293T) | Potency (JEG-3)

C[C@@H]1O[C@@H](OC2C(O[C@H]3[C@H](O[C@H]4CC[C@@]5(C)C(CC[C@]6(C)C5CC=C5C7CC(C)(C)CC(O)[C@]7(C)CC[C@]56C)C4(C)C)O[C@H](C(=O)O)[C@@H](O)[C@@H]3O)OC(CO)C(O)C2O)[C@H](O)[C@H](O)[C@H]1O (stereo partly drawn)
inactive: outcome (HACAT) inactive [at 9.27 µM] | activity change, negative = cytotoxicity (C33A) 9.23% [at 11.6 µM] | activity change, negative = cytotoxicity (CAOV3) 0.0107% [at 11.6 µM] | activity change, negative = cytotoxicity (CASKI) 13.1% [at 11.6 µM] | activity change, negative = cytotoxicity (Es-2) 2.61% [at 11.6 µM] | activity change, negative = cytotoxicity (HeLa) 3.53% [at 11.6 µM] | activity change, negative = cytotoxicity (Hek293T) 5.4% [at 11.6 µM] | activity change, negative = cytotoxicity (JEG-3) 7.17% [at 11.6 µM]

CC(CC12CCCN1C(=O)C1CCCN1C2=O)OC(N)=O (stereo not drawn)
inactive: outcome (HACAT) | Potency (C33A) | Potency (CAOV3) | outcome (CASKI) | Potency (Es-2) | Potency (HeLa) | Potency (Hek293T) | Potency (JEG-3)

COc1cccc(Cn2ncc3c4sc(S(C)=O)cc4n(C)c3c2=O)c1 (stereo not drawn)
inactive: outcome (HACAT) | Potency (C33A) | Potency (CAOV3) | outcome (CASKI) | Potency (Es-2) | Potency (HeLa) | Potency (Hek293T) | Potency (JEG-3)
